We go through 20 compounds from PubChem BioAssay (Tox21).

Several values for one entry are separate records, joined by “and”; a condition that tells them apart may be missing. Equal values may be shown once. Results filed as inconclusive are left out. The source holds several records for some structures; these can differ, active in one and inactive in another. Activity calls are given as the source filed them. Unless noted, calls come from the whole dose curve; as a rule, active = well fitted curve in the direction sought with a large enough effect in the repeat runs; inconclusive = weak or mixed curves; inactive = no such curve, though single readings can be large; an effect the other way counts as inactive or inconclusive.

Assay [1] addresses Luciferin 4-monooxygenase (Photinus pyralis) (UniProt P08659). As to the kind of experiment: qHTS assay to identify small molecule inhibitors of firefly luciferase (AID 1224835). Note: nearly all actives have a fitted effect of over 25% in size. In a few lines:
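Inhibition of purified Photinus luciferase is measured by luminescence. Substrate levels (D-luciferin, ATP) sit at their KM values. Each compound is tested in a concentration series.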
(In qHTS, concentration-response curves come from the screen itself.)

A short description of assay [2]: qHTS assay to identify small molecule agonists of the constitutive androstane receptor (CAR) signaling pathway - cell viability counter screen (AID 1224836). Note: nearly all actives have a fitted effect of over 45% in size. In a few lines:
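Counter screen multiplexed with the CAR reporter readout: HepG2 cells co-transfected with hCAR and the CYP2B6-2.2kb construct receive a 15-concentration compound series and 0.75 uM PK11195 (final), then CellTiter-Fluor fluorescence is read after 23 h.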

A short description of assay [3]: qHTS assay to identify small molecule antagonists of the constitutive androstane receptor (CAR) signaling pathway - cell viability counter screen (AID 1224837). Note: nearly all actives have a fitted effect of over 45% in size. In a few lines: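 Cytotoxicity counter-screen: CellTiter-Fluor fluorescence after 23 h compound exposure (15-point qHTS) in double-stable HepG2-CYP2B6-hCAR cells, with 50 nM CITCO added.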
Assay [4] concerns the target Nuclear receptor subfamily 1 group I member 3 (Homo sapiens) (UniProt Q14994). Briefly: qHTS assay to identify small molecule antagonists of the constitutive androstane receptor (CAR) signaling pathway (AID 1224838).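 Note: HepG2 cells stably expressing hCAR with CYP2B6 luciferase reporter stimulated by CITCO; nearly all actives have a fitted effect of over 40% in size.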 In a few lines:
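Antagonism measured as luciferase signal (ONE-Glo, 30 min, room temperature) in CAR-stimulated cells: HepG2-CYP2B6-hCAR double-stable line exposed 24 hr at 37 C to compound in a 15-point series plus 50 nM CITCO.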

The target is the same in assay [5]. As to the kind of experiment: qHTS assay to identify small molecule agonists of the constitutive androstane receptor (CAR) signaling pathway (AID 1224839). Note: nearly all actives have a fitted effect of over 15% in size. In a few lines:
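A 15-concentration quantitative screen uses HepG2 cells co-transfected stably with human CAR and CYP2B6-2.2kb reporter. Treatment lasts 24 h with 0.75 uM PK11195 final present; ONE-Glo luminescence is the signal.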

Assay [6] is described as follows: qHTS assay to identify small molecule antagonists of the estrogen related receptor signaling pathway with the pleiotropic PPARgamma coactivator (PGC) from Tox21 10K library - cell viability counter screen (AID 1224840; active = well fitted cell-killing curve with a large enough effect in the repeat runs, not every such curve was filed as active; note: nearly all actives have a fitted effect of over 40% in size). The method in brief: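 Counter-screen for cytotoxicity: after 17.5 h compound exposure at 37 C, CellTiter-Fluor reagent added to PGC/ERR cells for 30 min and fluorescence read. Cells were seeded at 2,000 per well 6 h before dosing.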

Assay [7] is described as follows: qHTS assay to identify small molecule antagonists of the estrogen related receptor signaling pathway with the pleiotropic PPARgamma coactivator (PGC) from Tox21 10K library (AID 1224841; call rule not given here; note: actives are mostly falling curves and most rising ones were filed inactive; nearly all actives have a fitted effect of over 50% in size). In a few lines: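 Luminescence (One-Glo, 30 min at room temperature) after 18 h compound treatment at 37 C of PGC/ERR reporter cells plated at 2,000 cells/well and settled 6 h beforehand.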

Assay [8] can be described thus: qHTS assay to identify small molecule agonists of the estrogen related receptor signaling pathway with the pleiotropic PPARgamma coactivator (PGC) from Tox21 10K library (AID 1224842). Note: nearly all actives have a fitted effect of over 15% in size. The method in brief:
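Luminescence from One-Glo (30 min, room temperature) measured after PGC/ERR cells had 18 h at 37 C with pinned compound (23 nL in DMSO). Cells had been seeded at 2,000 per well and pre-incubated 6 h.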

In assay [9] the target is Thyrotropin receptor (Homo sapiens) (UniProt P16473). As to the kind of experiment: qHTS assay to identify small molecule agonists of the thyroid stimulating hormone receptor (TSHR) signaling pathway (AID 1224843; calls by dose curve; note: nearly all actives have a fitted effect of over 45% in size). The method in brief:
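Agonist activity read as cAMP rise via d2/cryptate HTRF competition, 1 h room-temperature detection, in HEK293 cells expressing TSHR. Fifteen-point titrations, each run in triplicate, with a 30 min room-temperature incubation beforehand.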

Assay [10] is described as follows: qHTS assay to identify small molecule antagonists of the estrogen related receptor (ERR) signaling pathway from Tox21 library - cell viability counter screen (AID 1224834). Note: nearly all actives have a fitted effect of over 30% in size. In a few lines: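 CellTiter-Fluor fluorescence, read after 30 min at 37 C, measures viability of ERR cells. Cells plated at 2,000/well and incubated 6 h before pin-tool compound addition, then exposed 17.5 hours at 37 C.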
Potency is the fitted concentration of half-maximal effect.

Chain of Luciferin 4-monooxygenase (Photinus pyralis) (P08659 whole entry, looked up): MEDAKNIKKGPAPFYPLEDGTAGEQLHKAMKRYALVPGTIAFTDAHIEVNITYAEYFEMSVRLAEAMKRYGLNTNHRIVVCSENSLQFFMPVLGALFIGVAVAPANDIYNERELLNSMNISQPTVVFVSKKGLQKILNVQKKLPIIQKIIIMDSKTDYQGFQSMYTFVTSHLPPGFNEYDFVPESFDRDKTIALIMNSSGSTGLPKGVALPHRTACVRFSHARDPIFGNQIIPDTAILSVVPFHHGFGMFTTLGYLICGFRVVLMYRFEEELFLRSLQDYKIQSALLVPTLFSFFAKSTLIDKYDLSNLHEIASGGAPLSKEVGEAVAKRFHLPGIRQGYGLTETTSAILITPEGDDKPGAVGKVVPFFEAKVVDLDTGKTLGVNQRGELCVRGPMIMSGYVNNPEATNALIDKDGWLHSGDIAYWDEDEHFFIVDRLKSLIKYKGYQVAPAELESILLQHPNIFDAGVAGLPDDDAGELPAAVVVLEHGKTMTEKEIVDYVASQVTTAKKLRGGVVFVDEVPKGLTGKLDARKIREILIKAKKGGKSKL
Chain of Nuclear receptor subfamily 1 group I member 3 (Homo sapiens) (Q14994 whole entry, looked up): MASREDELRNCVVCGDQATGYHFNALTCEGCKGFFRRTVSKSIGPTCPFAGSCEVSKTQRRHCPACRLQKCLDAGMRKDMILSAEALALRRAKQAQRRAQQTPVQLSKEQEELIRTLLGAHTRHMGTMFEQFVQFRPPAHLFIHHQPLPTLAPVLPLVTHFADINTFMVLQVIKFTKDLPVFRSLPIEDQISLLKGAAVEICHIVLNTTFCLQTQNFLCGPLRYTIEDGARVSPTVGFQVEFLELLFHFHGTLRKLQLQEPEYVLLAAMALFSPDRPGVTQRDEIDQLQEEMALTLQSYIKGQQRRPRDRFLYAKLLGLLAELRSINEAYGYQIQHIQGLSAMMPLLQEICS
Chain of Thyrotropin receptor (Homo sapiens) (P16473 whole entry, looked up): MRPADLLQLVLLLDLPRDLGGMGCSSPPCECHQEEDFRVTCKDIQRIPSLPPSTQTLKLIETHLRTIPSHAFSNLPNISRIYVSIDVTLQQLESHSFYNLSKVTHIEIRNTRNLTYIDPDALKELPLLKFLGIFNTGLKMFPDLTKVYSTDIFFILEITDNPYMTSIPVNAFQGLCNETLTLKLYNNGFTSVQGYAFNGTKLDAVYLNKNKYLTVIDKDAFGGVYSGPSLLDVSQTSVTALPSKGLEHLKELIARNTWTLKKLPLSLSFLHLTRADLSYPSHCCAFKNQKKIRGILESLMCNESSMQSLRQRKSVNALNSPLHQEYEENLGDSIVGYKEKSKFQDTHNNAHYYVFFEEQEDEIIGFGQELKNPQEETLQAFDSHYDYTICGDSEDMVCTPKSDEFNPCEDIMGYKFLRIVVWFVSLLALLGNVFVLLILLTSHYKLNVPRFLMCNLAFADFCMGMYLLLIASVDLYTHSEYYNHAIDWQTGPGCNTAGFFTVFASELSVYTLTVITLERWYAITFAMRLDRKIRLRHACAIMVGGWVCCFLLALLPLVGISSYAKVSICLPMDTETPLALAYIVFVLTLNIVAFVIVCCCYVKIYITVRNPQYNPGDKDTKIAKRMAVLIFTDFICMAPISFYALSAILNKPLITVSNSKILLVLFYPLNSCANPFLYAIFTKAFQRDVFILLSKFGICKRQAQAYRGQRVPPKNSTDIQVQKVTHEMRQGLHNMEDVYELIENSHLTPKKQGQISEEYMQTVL

With `Nc1ccccc1C(=O)OCCc1ccccc1`, the Potency in assay [1] was 897 nM (active) and 796 nM (active); in assay [5], 54.7 µM (active) and 27.3 µM (active); in assay [8] it was 1.09 µM (active) and 1.37 µM (active). Also, the Potency entry in [2], in assay [3], in assay [4], in assay [6] and in [7] was “inactive” throughout.
As to `CC(=O)NNc1ccccc1`, the Potency result in assay [2], in assay [3], in assay [4], in assay [5], in assay [7] and in assay [8] was “inactive” in each case. Moreover, the Potency result in assay [9] is “inactive”.
Take `O=C(N[C@H]1CN2CCC1CC2)c1ccc2c(c1)OCCO2`: the Potency result in assay [10], in assay [3], in assay [4], in [5], in [6] and in assay [7] was “inactive” each time. For the same compound, the Potency entry in assay [8] and in assay [9] was “inactive” each time.
As to `CC(C)(C)CC(C)(C)c1ccc(O)cc1`, the Potency entry in [1], in [2] and in assay [3] was “inactive” throughout. Also, the Potency in assay [9] was 6.86 µM (active) and 13.3 µM (active).
As for `CCOC(=O)c1cn2nc(OP(=S)(OCC)OCC)cc2nc1C`, the Potency result in assay [1], in [2], in assay [3], in assay [6] and in [8] was “inactive” throughout. Further, the Potency in assay [7] is 43.3 µM (active).
With `Clc1ccc2ccccc2c1`, the Potency result in [10], in assay [2], in [3], in assay [4], in [5] and in assay [6] was “inactive” in each case. The Potency result in assay [9] was “inactive”.
In the case of `C=CCOC(=O)C(C)(C)OC(=O)c1cc(-n2c(=O)cc(C(F)(F)F)n(C)c2=O)ccc1Cl`, the Potency result in assay [1], in assay [2], in [3], in assay [4], in assay [6] and in [8] was “inactive” throughout.
As to `C[C@]12C=CC3=C4CCC(=O)C=C4CC[C@H]3[C@@H]1CC[C@@H]2O`, the Potency entry in [10], in assay [2], in assay [3], in assay [4] and in assay [6] was “inactive” in each case.
As to `CCC(C)(C)c1ccc(O)c(C(C)(C)CC)c1`, the Potency in [10] was 48 µM (active); in assay [2], 60.4 µM (active); in assay [4], 60.4 µM (active); in [6] it was 53.9 µM (active) and inactive; in assay [7] it was 60.4 µM (active) and inactive; in assay [9], 13.5 µM (active) and 24.3 µM (active). Further, the Potency result in assay [5] and in assay [8] was “inactive” throughout.
As to `O=C(O)C(F)(F)C(F)(F)C(F)(F)C(F)(F)C(F)(F)C(F)(F)C(F)(F)C(F)(F)F`, the Potency entry in assay [10], in assay [2], in assay [3], in [6] and in [9] was “inactive” each time.
Take `c1ccc2sc(SNC3CCCCC3)nc2c1`: the Potency result in [10], in assay [2], in assay [3], in [4], in assay [6] and in assay [9] was “inactive” each time. Moreover, the Potency in assay [5] was 53.9 µM (active).
Take `CCOP(=O)(O)C(N)=O`: the Potency result in assay [10], in assay [2], in assay [3], in [4], in assay [6] and in assay [9] was “inactive” each time.
On to `CC(C)(C)NCC(O)c1cc(Cl)c(N)c(C(F)(F)F)c1` (configuration not stated), for which the Potency result in assay [5], in [6], in assay [7] and in [8] was “inactive” throughout. In assay [9], the Potency is 2.1 nM (active).
For the compound `Cc1ncc(C[n+]2csc(CCO)c2C)c(N)n1`, the Potency entry in assay [10], in assay [2], in [3], in assay [4], in assay [5] and in [6] was “inactive” throughout. Moreover, the Potency result in assay [9] was “inactive”.
`[Cl-].[Cl-].[Hg+2]`: the Potency in [10] is 6.08 µM (active) and 4.33 µM (active); in [2], 60.8 µM (active) and 7.7 µM (active); in [3], 60.8 µM (active) and 5.45 µM (active); in [6], 15.3 µM (active) and 2.43 µM (active).
In the case of `CCOC(=O)NC(O)C(Cl)(Cl)Cl` (configuration not stated), the Potency result in assay [10], in assay [2], in assay [3], in assay [5], in assay [6] and in assay [9] was “inactive” in each case.
`COc1ccc(C(=O)c2c(C)n(CCN3CCOCC3)c3ccccc23)cc1`: the Potency entry in [1], in [2], in [3], in assay [6], in [7] and in [8] was “inactive” in each case.
With `CCCCC(CC)CO[N+](=O)[O-]` (configuration not stated), the Potency result in assay [10], in [2], in assay [3], in assay [6] and in [9] was “inactive” in each case.
Regarding `O=C(Cc1ccccc1)OCCc1ccccc1`, the Potency entry in [10], in assay [2], in assay [3], in assay [6], in assay [7] and in assay [8] was “inactive” in each case.
Consider `CCCCCCCCCCCC[N+](C)(C)CCOc1ccccc1`, for which the Potency in assay [10] was 61.1 µM (active) and 26.6 µM (active); in [6], 61.1 µM (active) and 29.8 µM (active); in assay [9], 48.6 µM (active) and inactive. The Potency entry in assay [4], in assay [5] and in [8] was “inactive” throughout.
